Compounds with a hit are over-represented: about 15% of the library has one in this group of screens.
Sm TGR inh – qHTS Assay for the Inhibitors of Schistosoma Mansoni Peroxiredoxins; 3% of 360,000 active; purified TGR, DTNB reduction, TNB absorbance 405 nm; Potency, µM (doses to about 114 µM), for the others: top-dose activity change, negative = inhibition, usual class: inhibitors; Schistosoma mansoni thioredoxin glutathione reductase (TGR), Q962Y6; also: potency is read from the fitted curve at half-maximal effect; % is scaled to controls: 0 for no effect and ±100 for the full control effect; nearly all actives have a fitted effect of over 60% in size
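TGR 20 nM + NADPH 100 uM (dispensed conc.), cpd preinc 15 min RT; start with NADPH (500 uM addition) then DTNB (15 mM addition). Kinetic TNB absorbance, 405 nm filter. Four-parameter Hill fit across titration.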
HCV inh – qHTS Assay for Inhibitors of Hepatitis C Virus (HCV); Huh7.5.1 HCVcc-Cre infection, luciferase reporter, 44 h; Potency, µM (top dose mostly 41.8 µM), without a hit: top-dose activity change, negative = inhibition, actives largely listed as inhibitors; 3.4% of 340,000 active; AID 651820, 2012; also: potency is read from the fitted curve at half-maximal effect; % is scaled to controls: 0 for no effect and ±100 for the full control effect
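Antiviral activity was scored by luciferase reporter output from cells infected with HCVcc-Cre (~0.5 moi) in presence of compound, 44 h infection period, cells seeded 1,000/well 4 h prior.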
Pf growth 48h – Primary qHTS for delayed death inhibitors of the malarial parasite plastid, 48 hour incubation; P. falciparum luciferase growth in erythrocytes, 48 h; Potency, µM (series often up to 28.7 µM), inactives show top-dose activity change, negative = inhibition, usual class: inhibitors; 5.9% of 310,000 active; AID 504832, 2011; also: potency is read from the fitted curve at half-maximal effect; % is scaled to controls: 0 for no effect and ±100 for the full control effect
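Luciferase-expressing parasites in RBCs, 2% Hct / 0.1% parasitemia final; RPMI 1640 + 0.5% Albumax; 37 C, 5% CO2, one generation; luminescence read-out, lower signal = inhibition.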
HCMV inh – qHTS Assay for inhibitors of the human cytomegalovirus (HCMV); 4.5% of 410,000 active; HFF cells, HCMV-luciferase reporter, 72 h; hits give low values; activity change, negative = inhibition, % at 57.5 µM; in the data active = activity change below about -60%; inconclusive = no clear call, values can overlap the other calls; inactive = above about -39%; also: % is scaled to controls: 0 for no effect and ±100 for the full control effect
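Compounds were evaluated in HFFs infected with an HCMV luciferase reporter virus (MOI 1 PFU/cell). Luciferase in lysates collected 72 h post infection served as the replication measure.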
SARS PLP yeast – qHTS of Yeast-based Assay for SARS-CoV PLP. Potency, µM (top dose mostly 32.9 µM), inactives show at the top dose activity, positive = growth rescue, most hits filed as activators. AID 485353, 2010. 0.19% of 330,000 active. S. cerevisiae expressing SARS-CoV PLpro, growth rescue; calls by dose curve; also: potency is read from the fitted curve at half-maximal effect; 0% is about no effect; nearly all actives have a fitted effect of over 55% in size
Pf growth 96h – Primary qHTS for delayed death inhibitors of the malarial parasite plastid, 96 hour incubation. P. falciparum luciferase reporter growth, 96 h. Potency, µM (series often up to 28.7 µM), for inactives: top-dose activity change, negative = inhibition, most hits filed as inhibitors. 6.9% of 320,000 active. AID 504834, 2011; also: potency is read from the fitted curve at half-maximal effect; % is scaled to controls: 0 for no effect and ±100 for the full control effect
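Luminescence readout: decreased luciferase signal marks inhibited growth of reporter-expressing P. falciparum in infected red cells (2% hematocrit, 0.05% parasitemia final), exposed to compound two generations (96 h, 37 C, 5% CO2).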
Active calls of the source: *; [ ] = dose if it differs, or a comment. Unless noted, calls follow the shape of the dose curve; as a rule, active = well fitted curve in the direction sought with a large enough effect; inconclusive = small, poorly fitted or top-dose-only effect, or another doubt; inactive = no such curve, though single readings can be large; an effect the other way counts as inactive or inconclusive.

Cc1ccc(-n2nc3c(=O)n(CCCC(=O)NCC(C)c4ccccc4)nc(C)c3c2C)cc1 (stereo unspecified) was read as Sm TGR inh 10.6%, HCV inh 22.4µM*, Pf growth 48h inconclusive, HCMV inh -11.5, SARS PLP yeast 3.9% and Pf growth 96h 6.5%.
Screening COc1c(Cl)cc(Cl)cc1C(=O)Nc1ccc(NC(=O)c2cccs2)cc1 returned Sm TGR inh 3.1%, HCV inh inconclusive, Pf growth 48h 9.28µM*, HCMV inh inconclusive, SARS PLP yeast -2.7% and Pf growth 96h 13.1µM*.
COCCNC(=O)CCCn1c(SCC(=O)Nc2cccc(C)c2)nc2c(sc3ccccc32)c1=O was read as Sm TGR inh -0.9% and HCMV inh inconclusive.
NC(=S)N/N=C/c1ncc(C(F)(F)F)cc1Cl was read as Sm TGR inh 13.6%, HCV inh 5.62µM*, Pf growth 48h 1.47µM*, SARS PLP yeast 9.3% and Pf growth 96h 3.29µM*.
Screening CC(NC(=O)c1cccc(C(F)(F)F)c1)C(c1ccccc1)N1CCOCC1 (stereo unspecified) returned Sm TGR inh -5.3%, HCV inh 7.8%, Pf growth 48h inconclusive, HCMV inh -62.5*, SARS PLP yeast 0.0% and Pf growth 96h inconclusive.
CC(C(=O)N1c2ccccc2Sc2ccccc21)n1nnc(-c2cccs2)n1 (stereo unspecified) was read as Sm TGR inh 4.2%, HCV inh 4.3%, Pf growth 48h inconclusive, HCMV inh -24.1 and SARS PLP yeast -8.3%.
For Cc1ccc(S(=O)(=O)N(C(=O)c2ccco2)c2cc3sc(=O)oc3c3ccccc23)cc1 the results were Sm TGR inh -4.3%, HCV inh -2.3%, Pf growth 48h 10.4µM*, HCMV inh inconclusive, SARS PLP yeast 6.4% and Pf growth 96h 11.7µM*.
For Cc1nn(CC(C)C(=O)N2CCN(S(=O)(=O)c3ccc(Cl)cc3)CC2)c(C)c1C (stereo unspecified) the results were Sm TGR inh 18.3%, HCV inh -1.4%, Pf growth 48h inconclusive, HCMV inh -26.8, SARS PLP yeast 16.5% and Pf growth 96h -18.0%.
`O=C1C=C(c2cccc3c2Oc2ccccc2S3)C[C@@H](c2ccc3c(c2)OCO3)C1` gave HCMV inh -4.2.
Screening O=S(=O)(NCC(c1ccco1)S(=O)(=O)c1cccs1)c1ccccc1 (stereo unspecified) returned Sm TGR inh 0.199µM* and HCMV inh -29.9.
O=C(Nc1nnc(SCc2ccccn2)s1)C1CC(=O)N(c2ccc(F)cc2)C1 (stereo unspecified) was read as Sm TGR inh 0.0%, HCV inh 14.6%, Pf growth 48h -5.2%, HCMV inh 19.0, SARS PLP yeast -2.0% and Pf growth 96h inconclusive.
Screening CCC(C)Sc1nc2c(c(=O)[nH]c(=O)n2C)n1Cc1ccc(Cl)cc1 (stereo unspecified) returned Sm TGR inh 5.4%, HCV inh -12.7%, Pf growth 48h 10.4µM*, HCMV inh -4.6 and SARS PLP yeast -3.6%.
Cc1nc(N)nc(N/N=C/c2c(F)cccc2Cl)n1 was read as Sm TGR inh -17.9%, HCV inh 10.1%, Pf growth 48h 7.4%[0.00184 µM], HCMV inh -36.0, SARS PLP yeast 0.4% and Pf growth 96h 47.9%.
Screening NC(=O)[C@H](Cc1cc2ccccc2s1)NC(=O)[C@@H]1CC2(CC(c3cccc(NC(=O)[C@@H]4CCC(=O)N4)c3)=NO2)CN1C(=O)c1ccccc1 (stereo partly specified) returned Sm TGR inh 15.3%, HCV inh 21.7%, Pf growth 48h 13.1µM*, HCMV inh -16.7, SARS PLP yeast 4.5% and Pf growth 96h 10.4µM*.
Screening Cc1ccc(Cl)cc1NC(=O)CCCN1C(=O)CCn2nc(-c3cn(C)c4ccccc34)cc21 returned Sm TGR inh -5.3% and HCMV inh -2.6.
`COc1ccc2c(c1)C(=O)N1[C@H]3c4cc(C)ccc4OC[C@@H]3[C@H](c3ccccc3)[C@]1(C)C(=O)N2` gave Sm TGR inh -1.1%, HCV inh inconclusive, Pf growth 48h 9.28µM*, HCMV inh inconclusive, SARS PLP yeast 3.0% and Pf growth 96h inconclusive.
`COc1cc(/C=C/C(=O)OCC(=O)NC2CCCCCCC2)ccc1O` gave HCV inh -4.5%, HCMV inh -20.1 and SARS PLP yeast -2.6%.
`Fc1ccc(-c2noc3ncnc(NCC4CCN(Cc5ccc(Cl)cc5)CC4)c23)cc1` gave Sm TGR inh 9.5% and HCMV inh -65.3*.
`CCC(CO)Oc1cc(NCc2ccc(C)cc2)c2ncn(C(C)C)c2c1` (stereo unspecified) gave HCV inh inconclusive, HCMV inh 7.1 and SARS PLP yeast -4.4%.
COc1ccc2oc(C(=O)NCCN3CCOCC3)c(C)c2c1OC was read as Sm TGR inh 8.8%, Pf growth 48h 172.5%, HCMV inh 9.7, SARS PLP yeast -4.8% and Pf growth 96h 2.6%.
For CCOc1ccc(S(=O)(=O)n2nc(C)c(S(=O)(=O)N3CCCCC3)c2C)cc1 the results were Sm TGR inh -2.3% and HCMV inh -3.0.
`N=c1c2c3c(sc2ncn1N)CCC3` gave Sm TGR inh 0.7%, HCV inh 0.6%, Pf growth 48h 43.0%, HCMV inh 4.3, SARS PLP yeast 1.1% and Pf growth 96h 14.9%.
CCOC(=O)Cn1c(S(=O)(=O)Cc2ccccc2Cl)nc(-c2ccccc2)c1-c1ccccc1 was read as Sm TGR inh 6.9%, HCV inh 8.3%, Pf growth 48h 9.28µM*, HCMV inh -32.4, SARS PLP yeast 3.8% and Pf growth 96h 2.62µM*.
O=C(c1ccc(F)cc1)N1CCCC(C(=O)N2CCc3ccccc3C2)C1 (stereo unspecified) was read as Sm TGR inh 0.8%, HCV inh 8.9%, Pf growth 48h 8.6%, HCMV inh 76.4, SARS PLP yeast -1.1% and Pf growth 96h -1.6%.
`CSc1ncc2c(n1)-c1ccccc1N(Cc1ccccc1C)S2(=O)=O` gave Sm TGR inh 9.3% and HCMV inh 9.3.

Screening data as filed in PubChem BioAssay.
